Most compounds without a hit are left out; they make up all but 3.6% or so of the library.
Nrf2 block: Nrf2 qHTS screen for inhibitors | hit rate 2.1% among 360,000 | Potency, µM (doses to about 46 µM), inactives show at the top dose activity change, negative = inhibition, hits mostly inhibitors | A549 ARE-Fluc reporter, luciferase luminescence, 18-24 h; further: on the % scale 0 is the no-effect control and ±100 the full control effect; nearly all actives have a fitted effect of over 60% in size
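In this cell-based qHTS, ARE-driven firefly luciferase in A549 cells reports Nrf2 activity; the luminescent signal after BugLite lysis is the measured value, with a prior CellTiter-Fluor read for cell health.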
Nrf2 activator: qHTS of Nrf2 Activators. AREc32 ARE-luciferase reporter (MCF7-derived line), luminescence, 24 h. Potency, µM (doses to about 46.1 µM), for inactives: at the highest dose activation, usual class: activators. hit rate 0.31% among 410,000. AID 624171, 2012; further: % of control where 0% means no effect; nearly all actives have a fitted effect of over 65% in size
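For detection, Steady-Glo was added and plates sat 30 min at RT; before that, AREc32_Fluc cells grown overnight in OPTI-MEM/5% FBS had been treated with 23 nL compound for 24 hr at 37 deg C.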
HepG2 tox-1: qHTS for Inhibitors of TGF-b: Cytotox Counterscreen | Potency, µM (top dose mostly 46.1 µM), for inactives: at the highest dose activity change, negative = cytotoxicity, hits mostly cytotoxic | HepG2 CAGA-GFP viability, ATP luminescence, 18 h | hit rate 0.76% among 410,000 | AID 588856, 2011
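CellTiter-Glo luminescence gave cytotoxicity after 18 hours at 37 degrees C. The cells were HepG2 CAGA-GFP in 1% FBS DMEM, stimulated with 500 pg/mL TGF-beta after compound addition. %Activity was normalised to no-cell wells (complete cell-killing) and DMSO (no toxicity), and curves were fitted and classified.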
TGFb SMAD3 inh: qHTS for Inhibitors of TGF-b | Potency, µM (doses to about 46.1 µM), without a hit: top-dose activity, negative = inhibition, most hits filed as inhibitors | hit rate 1.2% among 410,000 | AID 588855, 2011 | HepG2 CAGA-GFP TGF-b/SMAD3 reporter, GFP fluorescence, 18 h; TGF-beta stimulated, 500 pg/mL final; further: on the % scale 0 is the no-effect control and ±100 the full control effect; nearly all actives have a fitted effect of over 65% in size
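Inhibition was scored as loss of TGF-beta-induced (500 pg/mL final, 18 hours, 37 degrees C) GFP in HEPG2 cells carrying a CAGA-GFP reporter, in DMEM with 1% FBS. Well GFP was summed per cell; Activity was normalised to unstimulated and stimulated DMSO wells, then concentration-response fitting.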
A549 tox-1: Nrf2 qHTS screen for inhibitors: counterscreen for cytotoxicity | A549 ARE-Fluc cells, CellTiter-Fluor viability, 18-24 h | hit rate 0.16% among 390,000 | AID 504648, 2011 | Potency, µM (top dose mostly 46 µM), inactives show at the top dose activity change, negative = cytotoxicity, actives largely listed as inhibitors; further: on the % scale 0 is the no-effect control and ±100 the full control effect
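A549 ARE-Fluc cells in 5% FBS OPTI-MEM, 5000 cells/well, rested 2 h then exposed to compounds in concentration-response for 18-24 h at 37 °C. Viability by CellTiter-Fluor fluorescence (Ex 405/Em 525) after 30 min; luciferase luminescence (BugLite, 15 min, RT) read afterwards.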
FLuc counter 3: Nrf2 qHTS screen for inhibitors: Purified Fluc Biochemical Counterscreen for Hit Validation | purified firefly luciferase, luminescence inhibition | shares compounds with Nrf2 block | hit rate 4% among 1,400 | Potency, µM (doses to about 57.5 µM), inactives show top-dose activity change, negative = inhibition, hits mostly inhibitors | AID 720522, 2013; further: on the % scale 0 is the no-effect control and ±100 the full control effect; nearly all actives have a fitted effect of over 65% in size
Target sequence (P08659 whole entry, looked up): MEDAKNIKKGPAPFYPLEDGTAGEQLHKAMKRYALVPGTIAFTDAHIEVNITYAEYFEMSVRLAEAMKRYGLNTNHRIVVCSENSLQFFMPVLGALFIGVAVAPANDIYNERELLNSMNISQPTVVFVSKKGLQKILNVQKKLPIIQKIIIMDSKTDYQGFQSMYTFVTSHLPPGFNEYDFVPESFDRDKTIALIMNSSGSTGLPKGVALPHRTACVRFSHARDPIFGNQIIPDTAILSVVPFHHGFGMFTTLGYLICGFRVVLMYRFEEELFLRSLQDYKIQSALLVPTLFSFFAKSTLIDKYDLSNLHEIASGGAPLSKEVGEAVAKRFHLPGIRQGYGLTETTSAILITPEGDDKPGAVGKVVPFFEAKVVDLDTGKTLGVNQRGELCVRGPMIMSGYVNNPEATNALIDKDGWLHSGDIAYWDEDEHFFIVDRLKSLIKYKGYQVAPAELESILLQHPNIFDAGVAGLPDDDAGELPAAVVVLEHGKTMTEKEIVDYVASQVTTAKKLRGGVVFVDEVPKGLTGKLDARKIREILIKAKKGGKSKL
A549 tox-2: Nrf2 qHTS screen for inhibitors: A549 ARE-Fluc Cytotoxicity Counterscreen for Hit Validation. hit rate 2% among 1,400. AID 720523, 2013. shares compounds with Nrf2 block. A549 ARE-Fluc cells, cytotoxicity counterscreen. Potency, µM (titrated, usually from 46.1 µM), for inactives: top-dose activity change, negative = cytotoxicity, actives largely listed as inhibitors;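 further: cells exposed to compounds for 18 to 24 hours; on the % scale 0 is the no-effect control and ±100 the full control effect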
Nrf2 ARE inh: Nrf2 qHTS screen for inhibitors: Nrf2 A549 ARE-Fluc Confirmation Assay for Hit Validation; hit rate 74% among 1,400; shares compounds with Nrf2 block; Potency, µM (top dose mostly 46.1 µM), for the others: at the highest dose activity change, negative = inhibition, most hits filed as inhibitors; A549 ARE-firefly luciferase reporter, luminescence; further: on the % scale 0 is the no-effect control and ±100 the full control effect; nearly all actives have a fitted effect of over 65% in size
TGFb confirm: qHTS for Inhibitors of TGF-b: Confirmation of Cherry Picks. AID 720534, 2013. HepG2 CAGA-GFP TGF-b reporter, GFP fluorescence, 18 h; cells stimulated with TGF-beta, 500 pg/mL. Potency, µM (top dose mostly 46.1 µM), for the others: at the top dose activity, negative = inhibition, usual class: inhibitors. hit rate 63% among 1,600. shares compounds with TGFb SMAD3 inh; further: on the % scale 0 is the no-effect control and ±100 the full control effect; nearly all actives have a fitted effect of over 65% in size
HepG2 tox-2: qHTS for Inhibitors of TGF-b: Cytotox Counterscreen for Cherry Picks | shares compounds with TGFb SMAD3 inh | HepG2 CAGA-GFP viability, ATP luminescence, 18 h; cells stimulated with TGF-beta, 500 pg/mL | Potency, µM (series often up to 46.1 µM), inactives show top-dose activity, negative = cytotoxicity, actives largely listed as inhibitors | hit rate 27% among 1,600 | AID 720535, 2013; further: on the % scale 0 is the no-effect control and ±100 the full control effect; nearly all actives have a fitted effect of over 70% in size
CCL64 TGFb inh: qHTS for Inhibitors of TGF-b: CCL64 Cells Orthogonal Assay for Cherry Picks | hit rate 41% among 1,600 | Potency, µM (top dose mostly 46.1 µM), for inactives: at the top dose activity, negative = inhibition, hits mostly inhibitors | AID 720536, 2013 | CCL64 CAGA-GFP reporter, TGF-b stimulated, GFP fluorescence, 18 h | shares compounds with TGFb SMAD3 inh; further: nearly all actives have a fitted effect of over 65% in size
TGFb COP inh: qHTS for Inhibitors of TGF-b: Hit Validation in HepG2 Cells using COP promoter; hit rate 3% among 1,600; shares compounds with TGFb SMAD3 inh; HepG2 COP-GFP TGF-b reporter, GFP fluorescence, 18 h; cells stimulated by added recombinant TGF-beta; Potency, µM (highest dose often 46.1 µM), inactives show at the top dose activity, negative = inhibition, hits mostly inhibitors; further: nearly all actives have a fitted effect of over 70% in size
Active calls of the source: *; ? = inconclusive; / = no result given. The call rests on the fitted dose curve; in most records, active means well fitted curve in the direction sought with a large enough effect; inconclusive means small, poorly fitted or top-dose-only effect, or another doubt; inactive means no such curve, though single readings can be large; an effect the other way counts as inactive or inconclusive. Potency means the concentration at half of the fitted maximal effect.

SMILES | Nrf2 block | Nrf2 activator | HepG2 tox-1 | TGFb SMAD3 inh | A549 tox-1 | FLuc counter 3 | A549 tox-2 | Nrf2 ARE inh | others
COc1ccc(-n2nnnc2C(c2cccc(OC)c2OC)N2CCC(n3c(=O)[nH]c4ccccc43)CC2)cc1 (stereo not given) | / | 0.6% | -14.3% | ? | / | / | / | /
O=C1NC2C(=CC(O)C(O)C2O)c2cc3c(c(O)c21)OCO3 (stereo not given) | 0.259µM* | -2.2% | -20.8% | -125.7% | ? | 0.8% | ? | / | TGFb confirm=0.0184µM*;HepG2 tox-2=0.461µM*;CCL64 TGFb inh=0.0731µM*;TGFb COP inh=-8.3%
CC1CCCC(C)N1/N=C/c1c[nH]c2ccc(Br)cc12 (stereo not given) | -11.0% | -2.9% | 17.8µM* | ? | -6.9% | / | / | /
COc1cccc(C(c2nnnn2-c2ccc3c(c2)OCCO3)N2CCC(n3c(=O)[nH]c4ccccc43)CC2)c1OC (stereo not given) | / | -1.1% | 12.6µM* | ? | / | / | / | /
O=C1c2ccccc2-c2cccc3cccc1c23 | 21.7% | ? | -29.1% | 0.5% | 4.9% | / | / | /
CN(C)c1ccc(-[n+]2c(-c3ccccc3)cc(-c3ccccc3)cc2-c2ccccc2)cc1 | 2.91µM* | 0.3% | -36.4% | 3.98µM* | ? | -2.6% | ? | 3.66µM*
Cc1ccsc1C(=O)C1CCCN(Cc2cnc(N)nc2)C1 (stereo not given) | 6.1% | 0.5% | -1.3% | 8.7% | -5.2% | / | / | /
C=CCn1c(O)c(C(C)=NCCCO)c(=O)[nH]c1=O | -5.8% | 1.4% | -3.0% | 4.7% | -0.7% | / | / | /
COc1ccc(-c2cnnn2-c2ccc(NC(=O)c3ccc(S(=O)(=O)N(C)C)cc3)cc2)cc1 | / | 0.0% | -17.9% | 33.7% | -9.9% | / | / | /
CC1OC(OC2C=C3CCC4C(CCC5(C)C(c6ccc(=O)oc6)CCC45O)C3(C)CC2)C(O)C(OC2OC(CO)C(O)C(O)C2O)C1O (stereo not given) | 0.0731µM* | -2.3% | -53.9% | 0.398µM* | ? | 1.7% | ? | 0.0082µM*
CCN(CCNc1ccc([N+](=O)[O-])c2cccnc12)S(=O)(=O)c1ccccc1 | 18.6% | 0.6% | -5.5% | -17.6% | -9.1% | / | / | /
O=c1c2ccccc2nc(-c2ccco2)n1-c1ccc(Br)cc1 | 5.1% | -0.7% | 14.7% | -17.8% | -10.8% | / | / | /
CCCNS(=O)(=O)c1ccc(OCC(=O)N2CCN(Cc3ccccc3)CC2)cc1 | -11.9% | 0.2% | -6.6% | 0.0% | -2.1% | / | / | /
O=C(c1cc(F)ccc1F)C1CCCN(Cc2cc(Cl)ccc2O)C1 (stereo not given) | 1.9% | 0.7% | -8.3% | -19.6% | -0.4% | / | / | /
C[C@@H]1CN([C@H](C)CO)C(=O)c2c(c3ccccc3n2C)-c2ccccc2CO[C@@H]1CN(C)Cc1ccc(O)cc1 | / | 7.5% | -27.2% | ? | / | / | / | /
COC(=O)[C@]12OC[C@]34C([C@@H](O)[C@@H]1O)[C@]1(C)CC(=O)C(O)=C(C)[C@@H]1C[C@H]3OC(=O)[C@H](O)[C@@H]24 (stereo not given in full) | 1.3µM* | -2.8% | -7.1% | ? | ? | -0.6% | ? | 1.46µM*
O=C(CCN1CCCCC1)Nc1ccc(Br)cc1C(=O)c1ccccc1 | -5.3% | 11.9% | -30.4% | -16.3% | -0.3% | / | / | /
COc1ccc(NC(=O)N(C)C[C@H]2Oc3c(NC(=O)Nc4ccccc4)cccc3C(=O)N([C@H](C)CO)C[C@@H]2C)cc1 | 2.2% | 0.7% | -9.8% | ? | 0.2% | / | / | /
CCN(CC)C1=NC(=[N+](CC)CC)c2ccccc21 | 2.06µM* | -0.2% | -19.3% | -11.9% | ? | 4.3% | -24.0% | 4.61µM*
COC(=O)C1=C(c2ccc(-c3ccccc3)c(F)c2)C[C@@H]2CC[C@H]1N2C(=O)NCCO | -25.0% | -0.8% | -25.6% | -11.7% | -0.1% | / | / | /
Oc1ccc(CCN2CCCCC2)cc1 | 0.5% | -1.8% | -0.6% | 9.5% | -1.1% | / | / | /
CC(C)N1CC=C(c2c[nH]c3ccccc23)CC1 | 1.64µM* | 3.0% | -4.4% | ? | ? | -1.3% | -10.3% | /
CC(C)(C)c1cc(C=C(C#N)C#N)cc(C(C)(C)C)c1O | 0.651µM* | 0.1% | -45.4% | ? | ? | -2.6% | ? | 1.3µM*
CCC(=NCc1ccco1)c1c(O)n(C)c(=O)n(C)c1=O | ? | 6.6% | 75.2% | 38.5% | -10.0% | / | / | /
O=C1NC2C(O)C(O)C(O)C(O)C2c2cc3c(c(O)c21)OCO3 (stereo not given) | 0.92µM* | -2.3% | 3.5% | 0.126µM* | 1.16µM* | 2.9% | ? | 1.3µM* | TGFb confirm=0.0651µM*;HepG2 tox-2=?;CCL64 TGFb inh=0.184µM*;TGFb COP inh=0.3%
